# From PubChem BioAssay (NCATS)
# Results filed as inconclusive are left out. The source made the active and inactive calls. Calls follow the shape of the dose curve; as a rule, active = well fitted cell-killing curve with a large enough effect; inconclusive = small, poorly fitted or top-dose-only effect, or effect the other way; inactive = no such curve, though single readings can be large or run the other way.
# Assay: Quantitative High-Throughput drug screen in 47 multiple myeloma cell lines against the NCATS MIPE library collection: Karpas25_ECACC cell viability assay (AID 1918968; also: nearly all actives have a fitted effect of over 35% in size)
# Details: Karpas25 myeloma viability, CellTiter-Glo ATP, 48 h; series mostly up to 45.8 µM; viability (% of control): at the top concentration
# Procedure, shortened: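 Approved and investigational drugs from MIPE 4.0 were added by pin tool to 500 cells per well. After 48 hours at 37C, ATP-based CellTiter-Glo luminescence indicated remaining viability.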
# Potency is read from the fitted curve at half-maximal effect.
SMILES,viability (% of control),Potency
COc1cccc(-c2ccc(NC(=O)C3=C(C(=O)O)CCC3)c(F)c2)c1,106% (inactive),
CC(C)Nc1cc(C(F)(F)F)cc2nc(NC(=O)c3cccnc3)nn12,119% (inactive),
CC(C)c1cc(-c2n[nH]c(=O)n2-c2ccc3c(ccn3C)c2)c(O)cc1O,,0.0209 µM (active)
Nc1nccc(Oc2ccc(NC(=O)c3c[nH]cc(-c4ccc(F)cc4)c3=O)cc2F)c1Cl,,16.6 µM (active)
Clc1cccc(-c2nnnn2Cc2cccnc2)c1Cl,,16.6 µM (active)
CC(C)(C)c1cc(NC(=O)Nc2ccc(-c3cn4c(n3)sc3cc(OCCN5CCOCC5)ccc34)cc2)no1,,13.2 µM (active)
Cn1c(=O)n(-c2ccc(C(C)(C)C#N)cc2)c2c3cc(-c4cnc5ccccc5c4)ccc3ncc21,,0.0105 µM (active)
CN(C)CC(C)(C)CNc1nn2c(-c3ccccc3)nnc2cc1C1CCC1,,16.6 µM (active)
CC1(C)CC(=O)c2c(C(F)(F)F)nn(-c3ccc(C(N)=O)c(NC4CCC(OC(=O)CN)CC4)c3)c2C1 (stereo unspecified),,0.187 µM (active)
C=CC(=O)Nc1cccc(Oc2nc(Nc3ccc(N4CCN(C)CC4)cc3)ncc2Cl)c1,,3.72 µM (active)
Nc1cccc(-c2cc3c(Oc4cccc(O)c4)ncnc3[nH]2)c1,,18.7 µM (active)
O=c1c2ccccc2nc2n1CCc1c-2[nH]c2ccccc12,86.3% (inactive),
C[C@]12CC[C@H](O)CC1=CCC1C2CC[C@]2(C)C(n3cnc4ccccc43)=CCC12 (stereo partly specified),109% (inactive),
OCc1ccc(-c2ccc(-c3ccc(CO)s3)o2)s1,,3.72 µM (active)
Clc1ccc2ncc(-c3cccc(NC4CNC4)n3)n2c1,,26.4 µM (active)
CC1(C)CCC(c2ccc(Cl)cc2)=C(CN2CCN(c3ccc(C(=O)NS(=O)(=O)c4ccc(N[C@H](CCN5CCOCC5)CSc5ccccc5)c(S(=O)(=O)C(F)(F)F)c4)cc3)CC2)C1,,0.833 µM (active)
CC(C)c1noc(N2CCC(COc3ccc(-c4ccc(S(C)(=O)=O)cc4)nc3)CC2)n1,,1.48 µM (active)
NC(=O)c1cccc2cn(-c3ccc([C@@H]4CCCNC4)cc3)nc12,81.9% (inactive),
C1Cc2[nH]nc(-c3nn[nH]n3)c2C1,101% (inactive),
C[C@]1(CO)CN(c2cc(C(=O)Nc3ccc4c(c3)-c3c(c(C(N)=O)nn3-c3ccc(F)cc3)CC4)c(Cl)cn2)C[C@@]1(C)CO,,14.8 µM (active)
NC1(Cc2ccc(Cl)cc2)CCN(c2ncnc3[nH]ccc23)CC1,,1.87 µM (active)
CCCNC(=O)Nc1ccc(Oc2ncnc3cc(OC)c(OC)cc23)cc1Cl,105% (inactive),

# Assay: Quantitative High-Throughput drug screen in 47 multiple myeloma cell lines against the NCATS MIPE library collection: KMS27_JCRB cell viability assay (AID 1918970); also: nearly all actives have a fitted effect of over 30% in size
# Details: KMS27 myeloma cells, CellTiter-Glo ATP viability, 48 h; series mostly up to 45.8 µM; viability (% of DMSO): at the top concentration
# Procedure, shortened: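 CellTiter-Glo luminescence after 48 h drug exposure at 37 °C; 500 cells/well, 1536-well format, pin-tool compound addition; DMSO = 100%, media-only = 0% viability.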
SMILES,Potency,viability (% of DMSO)
Cc1cc(Nc2nc(N[C@@H](C)c3ccc(F)cc3)c(C#N)cc2F)n[nH]1,0.935 µM (active),
CC(C)Nc1cc(C(F)(F)F)cc2nc(NC(=O)c3cccnc3)nn12,,124% (inactive)
CC(C)c1cc(-c2n[nH]c(=O)n2-c2ccc3c(ccn3C)c2)c(O)cc1O,0.0264 µM (active),
CCNC(=O)Nc1ccc2ncc(Nc3ccc(C)cc3)nc2n1,0.526 µM (active),
Cc1cn2cc(C(=O)N(C)CCO)cc(N[C@@H]3CCOc4cccc(C)c43)c2n1,,113% (inactive)
C=CC(=O)Nc1cccc(Oc2nc(Nc3ccc(N4CCN(C)CC4)cc3OC)ncc2Cl)c1,37.2 µM (active),
CN(C)CC(C)(C)CNc1nn2c(-c3ccccc3)nnc2cc1C1CCC1,1.18 µM (active),
NC(=O)c1c(OCc2c(F)cc(Br)cc2F)nsc1NC(=O)NCCCCN1CCCC1,,139% (inactive)
CC1(C)CC(=O)c2c(C(F)(F)F)nn(-c3ccc(C(N)=O)c(NC4CCC(OC(=O)CN)CC4)c3)c2C1 (stereo unspecified),0.0743 µM (active),
C=CC(=O)Nc1cccc(Oc2nc(Nc3ccc(N4CCN(C)CC4)cc3)ncc2Cl)c1,4.69 µM (active),
C[C@]12CC[C@H](O)CC1=CCC1C2CC[C@]2(C)C(n3cnc4ccccc43)=CCC12 (stereo partly specified),,132% (inactive)
OCc1ccc(-c2ccc(-c3ccc(CO)s3)o2)s1,0.0118 µM (active),
Clc1ccc2ncc(-c3cccc(NC4CNC4)n3)n2c1,,134% (inactive)
CC1(C)CCC(c2ccc(Cl)cc2)=C(CN2CCN(c3ccc(C(=O)NS(=O)(=O)c4ccc(N[C@H](CCN5CCOCC5)CSc5ccccc5)c(S(=O)(=O)C(F)(F)F)c4)cc3)CC2)C1,0.0148 µM (active),
NC(=O)c1cccc2cn(-c3ccc([C@@H]4CCCNC4)cc3)nc12,,99.5% (inactive)
C1Cc2[nH]nc(-c3nn[nH]n3)c2C1,,119% (inactive)
O=C(O)CCCc1c[nH]c2ccccc12,,82.8% (inactive)
C[C@]1(CO)CN(c2cc(C(=O)Nc3ccc4c(c3)-c3c(c(C(N)=O)nn3-c3ccc(F)cc3)CC4)c(Cl)cn2)C[C@@]1(C)CO,0.0053 µM (active),
NC1(Cc2ccc(Cl)cc2)CCN(c2ncnc3[nH]ccc23)CC1,4.69 µM (active),
CCCNC(=O)Nc1ccc(Oc2ncnc3cc(OC)c(OC)cc23)cc1Cl,,119% (inactive)

# Assay: Quantitative High-Throughput drug screen in 47 multiple myeloma cell lines against the NCATS MIPE library collection: KMS12BM_JCRB cell viability assay (AID 1918971); also: nearly all actives have a fitted effect of over 35% in size
# Details: KMS12BM myeloma viability, CellTiter-Glo ATP, 48 h; series mostly up to 45.8 µM; viability, % of DMSO: at the top concentration
# Procedure, shortened: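 Inhibition of cell viability is measured here. Each line was plated at 500 cells per well, treated with MIPE 4.0 drugs, kept 48 hours at 37C, then assayed for ATP content by CellTiter-Glo luminescence.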
SMILES,Potency,"viability, % of DMSO"
COc1cccc(-c2ccc(NC(=O)C3=C(C(=O)O)CCC3)c(F)c2)c1,20.9 µM (active),
CC(C)c1cc(-c2n[nH]c(=O)n2-c2ccc3c(ccn3C)c2)c(O)cc1O,0.0372 µM (active),
Nc1nccc(Oc2ccc(NC(=O)c3c[nH]cc(-c4ccc(F)cc4)c3=O)cc2F)c1Cl,16.6 µM (active),
COc1cc(-c2nn(C3CCC(N4CCN(C(C)=O)CC4)CC3)c3ncnc(N)c23)ccc1NC(=O)c1cc2ccccc2n1C (stereo unspecified),10.5 µM (active),
CC(C)(C)c1cc(NC(=O)Nc2ccc(-c3cn4c(n3)sc3cc(OCCN5CCOCC5)ccc34)cc2)no1,16.6 µM (active),
COc1ccc2c(c1)CC[C@@H](CN(C)CC(=O)O)[C@H]2c1ccccc1,2.09 µM (active),
Cn1c(=O)n(-c2ccc(C(C)(C)C#N)cc2)c2c3cc(-c4cnc5ccccc5c4)ccc3ncc21,0.0132 µM (active),
NC(=O)c1c(OCc2c(F)cc(Br)cc2F)nsc1NC(=O)NCCCCN1CCCC1,18.7 µM (active),
CC1(C)CC(=O)c2c(C(F)(F)F)nn(-c3ccc(C(N)=O)c(NC4CCC(OC(=O)CN)CC4)c3)c2C1 (stereo unspecified),0.187 µM (active),
Nc1cccc(-c2cc3c(Oc4cccc(O)c4)ncnc3[nH]2)c1,20.9 µM (active),
O=c1c2ccccc2nc2n1CCc1c-2[nH]c2ccccc12,,133% (inactive)
C[C@]12CC[C@H](O)CC1=CCC1C2CC[C@]2(C)C(n3cnc4ccccc43)=CCC12 (stereo partly specified),18.7 µM (active),
OCc1ccc(-c2ccc(-c3ccc(CO)s3)o2)s1,23.5 µM (active),
Clc1ccc2ncc(-c3cccc(NC4CNC4)n3)n2c1,23.5 µM (active),
CC1(C)CCC(c2ccc(Cl)cc2)=C(CN2CCN(c3ccc(C(=O)NS(=O)(=O)c4ccc(N[C@H](CCN5CCOCC5)CSc5ccccc5)c(S(=O)(=O)C(F)(F)F)c4)cc3)CC2)C1,0.332 µM (active),
C1Cc2[nH]nc(-c3nn[nH]n3)c2C1,,135% (inactive)
C[C@]1(CO)CN(c2cc(C(=O)Nc3ccc4c(c3)-c3c(c(C(N)=O)nn3-c3ccc(F)cc3)CC4)c(Cl)cn2)C[C@@]1(C)CO,16.6 µM (active),
NC1(Cc2ccc(Cl)cc2)CCN(c2ncnc3[nH]ccc23)CC1,18.7 µM (active),
CCCNC(=O)Nc1ccc(Oc2ncnc3cc(OC)c(OC)cc23)cc1Cl,18.7 µM (active),
